Screening data as filed in PubChem.
LANA-H2A inh = blockers of LANA interaction with H2A/H2B – biochemical, FP readout, HTS, primary screen; Protein LANA1 (Human herpesvirus 8 type P (isolate GK18)), Q9QR71; actives 0.6% (n = 320,000); cell-free LANA-H2A/H2B peptide, fluorescence polarization; inhibition, % (no concentration beside the values); in the data active = inhibition mostly above about 10%, no sharp cut-off; inactive = mostly below about 6.7%
HDAC3 inhib = HDAC3 deacetylase inhibitors, primary screen, biochemical, fluorescence, cell-free homogeneous; Histone deacetylase 3 (Homo sapiens), O15379; recombinant HDAC3, fluorogenic peptide/trypsin coupled; inhibition, % at 8.3 µM; actives 0.15% (n = 320,000); in the data active = inhibition above about 26%, passing the limit was not always enough
Target sequence (O15379 whole entry, looked up): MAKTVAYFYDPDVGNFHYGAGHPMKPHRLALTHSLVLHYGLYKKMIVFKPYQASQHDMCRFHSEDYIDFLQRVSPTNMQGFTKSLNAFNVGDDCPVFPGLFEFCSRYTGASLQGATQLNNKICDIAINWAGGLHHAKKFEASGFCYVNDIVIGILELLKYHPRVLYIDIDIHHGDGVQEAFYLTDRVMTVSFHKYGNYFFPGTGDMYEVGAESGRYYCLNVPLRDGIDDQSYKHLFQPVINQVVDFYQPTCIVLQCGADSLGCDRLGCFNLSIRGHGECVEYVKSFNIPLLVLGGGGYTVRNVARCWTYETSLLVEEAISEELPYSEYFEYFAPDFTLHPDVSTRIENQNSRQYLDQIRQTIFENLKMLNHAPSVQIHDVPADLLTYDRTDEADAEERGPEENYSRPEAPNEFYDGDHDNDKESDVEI
Mot1-301 SUMO = yeast Mot1-301 growth rescue at high temperature, primary screen, SUMOylation pathway inhibitor project, S. cerevisiae, ATP luminescence, 38.5C | actives 1% (n = 320,000) | S. cerevisiae Mot1-301 growth rescue; percent above DMSO median, 100 means doubled | growth rescue, % at 18.8 µM;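 active = every valid replicate shows activation above 250% relative to neutral control wells; inactive = the rest, any valid replicate at or below 250%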
IDE act = human IDE activators in live cells, primary screen, fluorescence polarization, HEK cells, FAbeta-B substrate; Insulin-degrading enzyme (Homo sapiens), P14735; FAbeta-B cleavage; 0% vehicle, 100% cell-free pure enzyme wells; activation, % at 5.96 µM; actives 0.073% (n = 340,000); AID 493087, 2011;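 active = activation above the mean of all tested compounds plus 3 SD, set per screening campaign, cut at about 17% in these data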
IDE cell inh = human IDE inhibitors in live cells, primary screen, fluorescence polarization, HEK cells, FAbetaB substrate; inhibition, % at 5.59 µM; AID 434962, 2010; Insulin-degrading enzyme (Homo sapiens), P14735; actives 0.41% (n = 320,000); FAbetaB cleavage;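 active = percent inhibition above the average of all tested compounds plus 3 SD, set per screening campaign, cut at about 16% in these data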;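 note: IDE supplied by intact live HEK cells; FP after avidin binding of uncleaved biotin substrate so inhibition keeps polarization high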
IDE cell inh cf = human IDE inhibitors in live cells, confirmation, fluorescence polarization, HEK cells, FAbetaB substrate. shares compounds with IDE cell inh. FAbetaB cleavage. inhibition, % at 5.59 µM. actives 51% (n = 1,200). AID 435028, 2010;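 active = mean inhibition across triplicate wells above the cutoff set by the earlier primary insulin-degrading enzyme screen, cut at about 16% in these data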
HEK cytotox = cytotoxicity in HEK cells, cytotoxicity control for IDE inhibitor project, cell-based, luminescence | actives 28% (n = 1,200) | inhibition, % at 5.59 µM | HEK293 cytotoxicity, ATP luminescence | AID 449730, 2010 | shares compounds with IDE cell inh; in the data active = inhibition above about 22%
A number is an active result; i = inactive; nt = not tested or not shown; ! = not active in a repeat. Compounds with a hit are over-represented: about 2.1% of the library has one in this group of screens.

SMILES	LANA-H2A inh	HDAC3 inhib	Mot1-301 SUMO	IDE act	IDE cell inh	IDE cell inh cf	HEK cytotox
COC(=O)c1ccc(C2C(C#N)=C(N)Oc3cc(O)ccc32)cc1 (stereo not given)	i	i	i	i	24	i	i
O=C1CSC(=S)N1N=Cc1ccccc1O	nt	nt	nt	i	nt	nt	nt
CC(C)(C)C(=O)Nc1ccnn1C1CCN(C(=O)c2cccc(Cl)c2)CC1	i	i	i	i	i	nt	nt
O=C(COC(=O)c1cc(Cl)ccc1O)c1ccc2c(c1)OCO2	i	i	i	i	i	nt	nt
O=C(Cc1ccccc1)NNC(=S)Nc1ccc(Cl)cc1	i	i	i	i	i	nt	nt
COc1ccccc1NC(=O)c1ccc(NC(=O)COC(=O)C2CC2C)cc1 (stereo not given)	19	i	i	i	19	i	i
COc1cc(C=C(c2nc3ccccc3s2)c2nc3ccccc3s2)ccc1O	i	i	i	i	27	59	i
CCn1c(SCC(=O)Nc2nc(-c3ccc(C)cc3)cs2)nnc1-c1ccccc1	i	i	i	i	16	i	i
CC1=CC(C)(C)Nc2ccc(OC(=O)c3ccco3)cc21	i	i	i	i	50.3	42.3	119.7
CCn1c(SCC(=O)N2CCC(C)CC2)nc2c1c(=O)n(C)c(=O)n2C	i	i	i	i	i	nt	nt
CC1=CC(C)(C)Nc2ccc(OC(=O)c3cccnc3)cc21	i	i	i	i	21.9	32.6	103.1
CC(C)Cc1nnc(NC(=O)c2ccc(S(=O)(=O)N3CCCC3)cc2)s1	nt	nt	nt	i	nt	nt	nt
C/C(=N\NC(=O)c1ccc(CN2CCc3ccccc3C2)cc1)c1ccccc1O	i	i	i	i	i	nt	nt
O=C(Nc1ccc(OC(F)(F)F)cc1)N1CCN(c2ccnc3cc(Cl)ccc23)CC1	i	i	i	i	36	i	35
Cc1ccc(NC(=O)COC(=O)Cn2c(C)csc2=O)c([N+](=O)[O-])c1	i	i	i	i	i	nt	nt
CCOC(=O)/C=C/C(=O)Nc1ccc(Oc2ccccc2)cc1	i	i	i	i	i	nt	nt
O=C(CCC1N=C2c3ccccc3N=C(SCc3ccccc3Cl)N2C1=O)NCc1ccco1 (stereo not given)	i	i	i	i	21.2	i	i
COc1ccc(-c2cc(-c3ccc(OC)c(OC)c3)n[nH]2)c(O)c1	i	i	i	i	17.4	i	i
N#CC1=C(N)Oc2cc(O)ccc2C1c1cccnc1 (stereo not given)	i	i	i	i	82	i	i
COc1ccc(NC(=O)CSc2nc(=O)n(CCN3CCOCC3)c3c2CCCC3)c(OC)c1	i	i	i	i	i	nt	nt
C=CCN1C(=O)/C(=C/c2ccc(O)c(OC)c2)S/C1=N/c1nccs1	i	i	i	i	154	26	i
O=c1[nH]oc2cc(Cl)ccc12	i	i	i	i	16.7	i	i
O=C(C1Cc2ccccc2CN1S(=O)(=O)c1ccc(F)cc1)N1CCCCC1 (stereo not given)	i	i	i	i	i	nt	nt
O=C(c1ccc(-c2ccc([N+](=O)[O-])cc2)o1)N1CCN(S(=O)(=O)c2cccs2)CC1	i	i	i	i	i	nt	nt
CC(Oc1ccc(Cl)cc1)c1ccnn1S(=O)(=O)c1ccc(Cl)cc1 (stereo not given)	i	i	i	i	i	nt	nt
SMILES	LANA-H2A inh	HDAC3 inhib	Mot1-301 SUMO	IDE act	IDE cell inh	IDE cell inh cf	HEK cytotox
COc1ccccc1NC(=O)N1CCN(c2ccnc3cc(Cl)ccc23)CC1	i	i	i	i	23	i	i
CC(Oc1ccc2c3c(c(=O)oc2c1)CCCC3)C(=O)NCc1ccncc1 (stereo not given)	i	i	i	i	24	17	i
CC(C)(C)C(=O)N1CCN(c2ccnc3cc(Cl)ccc23)CC1	i	i	i	i	34	17	i
O=C(COC(=O)c1ccc(Cl)c(Cl)c1)NC1CCCC1	i	i	i	i	i	nt	nt
COc1ccc(-c2nnc(Nc3nc4c(OC)cccc4s3)o2)cc1	i	i	i	i	24	19	i
O=C1c2cccc3c(N4CCCCC4)ccc(c23)C(=O)N1c1ccc(O)cc1	i	i	i	i	75.0	71.7	i
CCN1CCN(S(=O)(=O)c2ccc(Cl)c(C(=O)N(C)Cc3ccccc3)c2)CC1	i	i	i	i	i	nt	nt
O=C(CCOc1ccccc1)Nc1ccccc1	i	i	i	i	i	nt	nt
O=C1[C@@H]2[C@@H](CN3CN(c4ccccc4)N=C(c4ccccc4)[C@@]23c2ccccc2)C(=O)N1c1ccccc1	nt	nt	nt	i	nt	nt	nt
O=C(O)c1ccccc1C(=O)c1cccc2c(Br)cccc12	nt	nt	nt	i	nt	nt	nt
CN1C(C(=O)NCCc2cccs2)CC2Cn3c(nc4ccccc43)C21 (stereo not given)	i	i	i	i	i	nt	nt
COc1cc(N=c2ssnc2Cl)c(OC)cc1Cl	i	i	i	i	18!	i	34
C=CCOC(=O)C1=C(C)OC(N)=C(C#N)C1c1ccoc1 (stereo not given)	i	i	i	i	45	40	i
CSc1ccccc1OCc1cc(C(=O)NCCc2ccco2)no1	i	i	i	i	i	nt	nt
CCCCN(C(=O)CCC(=O)O)C1CC(=O)N(c2ccc(OCCC)cc2)C1=O (stereo not given)	i	i	i	i	i	nt	nt
O=C(NCCc1ccccc1)C1CCN(C(=O)c2ccc([N+](=O)[O-])cc2)CC1	i	i	i	i	i	nt	nt
C/C(=N/NC(=O)CN1CCN(Cc2ccccc2Cl)CC1)c1cccnc1	i	i	i	i	23	i	i
N#CCc1nn(-c2ccccc2)c(N)c1C#N	i	i	i	i	i	nt	nt
Oc1ccccc1/C=N/Nc1ccccc1	i	i	i	i	i	nt	nt
CCOC(=O)C1=C(COC(=O)CSc2ccc(C)cc2)NC(=O)NC1C (stereo not given)	i	i	i	i	i	nt	nt
CCCN1C(=O)/C(=C/c2c(N3CCNC(=O)C3CC(=O)OCC)nc3c(C)cccn3c2=O)SC1=S (stereo not given)	i	nt	i	i	65	29	32
CCN(CC)c1ccc(/C=C2\C(=N)N3N=C(CC(=O)N4CCOCC4)SC3=NC2=O)cc1	i	i	i	i	20	36	i
Cc1noc(C)c1NC(=O)N(C)C[C@H]1Oc2ccc(NC(=O)C3CC3)cc2C(=O)N([C@H](C)CO)C[C@@H]1C	i	i	i	i	i	nt	nt
O=c1oc2ccc(Br)cc2cc1-c1nc2ccccc2o1	i	i	i	i	20	73	i
CC(NC(=O)c1ccc(N(C)C)c([N+](=O)[O-])c1)c1ccc(-n2ccnc2)cc1 (stereo not given)	i	i	i	i	19	i	i
